# Source: article PMC7862700, “An all-to-all approach to the identification of sequence-specific readers for epigenetic DNA modifications on cytosine”
# Key:
# Test in all cases: DAPPL (digital affinity profiling via proximity ligation, sequencing); 10 mM Tris-HCl pH 7.5, 50 mM NaCl, 1 mM DTT, 4% glycerol, room temperature, 30 min; GST-TFs on glutathione beads, 16-mer random dsDNA library, 0.1% formaldehyde crosslink after washing; high values mean tight binding
# FEV = target: T1, FEV (Homo sapiens, UniProt Q99581 1-238); settings: protein: recombinant; tags: N-terminal GST; dsDNA, one strand shown
# T1 sequence: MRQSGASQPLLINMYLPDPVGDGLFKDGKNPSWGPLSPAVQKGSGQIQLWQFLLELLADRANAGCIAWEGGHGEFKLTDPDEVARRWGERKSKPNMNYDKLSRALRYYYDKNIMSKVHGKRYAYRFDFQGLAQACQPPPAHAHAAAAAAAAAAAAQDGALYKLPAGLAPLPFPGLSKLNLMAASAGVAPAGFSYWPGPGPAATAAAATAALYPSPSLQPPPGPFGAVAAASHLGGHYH
# Procedure, shortened: (§1)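 Binding signal is each hexamer's read frequency for a factor divided by its frequency in the tag-only sample. The factors were GST-fused human transcription factors from yeast, captured on glutathione beads, DNA-barcoded and pooled with that sample. Pools were incubated with 200 nmole of a random double-stranded 16-mer DNA library in Tris/NaCl/DTT/glycerol buffer at room temperature for 30 min, then washed, crosslinked with 0.1% formaldehyde, proximity-ligated with BsaI/T4 ligase (1 h, 37 °C), PCR-amplified and sequenced on an Illumina NextSeq500.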
# ETV5 = ETV5 (Homo sapiens, UniProt P41161 1-510); settings: protein: recombinant; tags: N-terminal GST; dsDNA, one strand shown
# Procedure, shortened: as §1
# HSF1 = HSF1 (Homo sapiens, UniProt Q00613 1-529); settings: protein: recombinant; tags: N-terminal GST; chain copies: 3; dsDNA, one strand shown
# Procedure, shortened: as §1
# SPIC = target: T2, SPIC (Homo sapiens, UniProt Q8N5J4 1-248); settings: protein: recombinant; tags: N-terminal GST; dsDNA, one strand shown
# T2 sequence: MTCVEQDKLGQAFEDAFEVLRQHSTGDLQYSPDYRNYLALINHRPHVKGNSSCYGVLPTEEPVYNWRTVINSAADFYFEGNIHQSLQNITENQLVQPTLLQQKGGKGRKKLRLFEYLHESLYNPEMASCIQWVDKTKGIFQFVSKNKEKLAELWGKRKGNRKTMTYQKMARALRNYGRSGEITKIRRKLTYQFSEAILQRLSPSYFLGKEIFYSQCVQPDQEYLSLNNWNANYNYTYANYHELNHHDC
# Procedure, shortened: as §1
# ELF4 = ELF4 (Homo sapiens, UniProt Q99607 1-663); settings: protein: recombinant; tags: N-terminal GST; dsDNA, one strand shown
# Procedure, shortened: as §1
# ELK4 = target: T3, ELK4 (Homo sapiens, UniProt P28324-2 1-405); settings: protein: recombinant; tags: N-terminal GST; dsDNA, one strand shown
# T3 sequence: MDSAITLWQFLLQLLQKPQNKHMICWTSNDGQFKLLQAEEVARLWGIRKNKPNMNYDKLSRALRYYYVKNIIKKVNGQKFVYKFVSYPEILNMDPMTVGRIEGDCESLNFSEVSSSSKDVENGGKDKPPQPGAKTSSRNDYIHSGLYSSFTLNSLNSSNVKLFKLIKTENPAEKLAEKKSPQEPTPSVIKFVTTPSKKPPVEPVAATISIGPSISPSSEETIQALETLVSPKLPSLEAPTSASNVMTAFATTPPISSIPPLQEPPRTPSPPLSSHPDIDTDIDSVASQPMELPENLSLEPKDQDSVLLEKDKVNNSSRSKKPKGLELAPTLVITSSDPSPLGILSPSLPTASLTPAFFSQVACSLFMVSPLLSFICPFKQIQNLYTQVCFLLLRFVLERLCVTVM
# Procedure, shortened: as §1
# ETV2 = target: T4, ETV2 (Homo sapiens, UniProt O00321 1-342); settings: protein: recombinant; tags: N-terminal GST; dsDNA, one strand shown
# T4 sequence: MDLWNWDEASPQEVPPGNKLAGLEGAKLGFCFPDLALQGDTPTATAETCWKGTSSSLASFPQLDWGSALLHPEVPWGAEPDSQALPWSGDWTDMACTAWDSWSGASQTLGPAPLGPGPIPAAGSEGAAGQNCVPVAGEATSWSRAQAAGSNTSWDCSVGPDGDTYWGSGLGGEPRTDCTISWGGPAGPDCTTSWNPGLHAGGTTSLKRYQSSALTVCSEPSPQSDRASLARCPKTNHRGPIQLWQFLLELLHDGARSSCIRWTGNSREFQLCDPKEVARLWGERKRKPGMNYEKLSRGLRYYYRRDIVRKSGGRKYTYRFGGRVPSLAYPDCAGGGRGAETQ
# Procedure, shortened: as §1
# ELF3 = target: T5, ELF3 (Homo sapiens, UniProt P78545 1-371); settings: protein: recombinant; tags: N-terminal GST; dsDNA, one strand shown
# T5 sequence: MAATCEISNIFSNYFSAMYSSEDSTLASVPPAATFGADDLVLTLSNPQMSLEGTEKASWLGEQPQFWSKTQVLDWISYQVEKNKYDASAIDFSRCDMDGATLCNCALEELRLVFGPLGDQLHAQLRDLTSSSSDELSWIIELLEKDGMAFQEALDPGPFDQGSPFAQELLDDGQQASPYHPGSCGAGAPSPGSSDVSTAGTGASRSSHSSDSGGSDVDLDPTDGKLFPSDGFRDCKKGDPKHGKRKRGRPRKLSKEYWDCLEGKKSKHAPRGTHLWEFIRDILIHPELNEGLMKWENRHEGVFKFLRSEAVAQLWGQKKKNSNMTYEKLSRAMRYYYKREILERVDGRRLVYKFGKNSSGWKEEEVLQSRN
# Procedure, shortened: as §1
# CRX = CRX (Homo sapiens, UniProt O43186 1-299); settings: protein: recombinant; tags: N-terminal GST; dsDNA, one strand shown
# Procedure, shortened: as §1
# ETV1 = ETV1 (Homo sapiens, UniProt P50549 1-477); settings: protein: recombinant; tags: N-terminal GST; dsDNA, one strand shown
# Procedure, shortened: as §1
# ERF = target: T6, ERF (Homo sapiens, UniProt P50548 1-548); settings: protein: recombinant; tags: N-terminal GST; dsDNA, one strand shown
# T6 sequence: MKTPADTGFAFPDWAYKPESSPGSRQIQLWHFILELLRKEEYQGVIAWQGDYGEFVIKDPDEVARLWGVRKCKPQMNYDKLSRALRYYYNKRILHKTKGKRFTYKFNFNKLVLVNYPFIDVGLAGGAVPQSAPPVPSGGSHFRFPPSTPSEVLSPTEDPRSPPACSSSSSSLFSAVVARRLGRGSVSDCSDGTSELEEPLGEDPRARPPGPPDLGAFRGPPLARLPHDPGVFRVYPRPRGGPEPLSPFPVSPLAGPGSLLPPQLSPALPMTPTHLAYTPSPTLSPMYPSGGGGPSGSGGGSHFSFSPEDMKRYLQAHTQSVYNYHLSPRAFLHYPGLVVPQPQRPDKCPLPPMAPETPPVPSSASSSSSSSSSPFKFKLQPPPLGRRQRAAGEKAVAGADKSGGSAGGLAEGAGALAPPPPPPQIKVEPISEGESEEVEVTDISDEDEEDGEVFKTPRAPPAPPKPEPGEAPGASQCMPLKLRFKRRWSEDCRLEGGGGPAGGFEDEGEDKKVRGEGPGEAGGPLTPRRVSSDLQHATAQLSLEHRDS
# Procedure, shortened: as §1
# ETV3L = target: T7, ETV3L (Homo sapiens, UniProt Q6ZN32 1-361); settings: protein: recombinant; tags: N-terminal GST; dsDNA, one strand shown
# T7 sequence: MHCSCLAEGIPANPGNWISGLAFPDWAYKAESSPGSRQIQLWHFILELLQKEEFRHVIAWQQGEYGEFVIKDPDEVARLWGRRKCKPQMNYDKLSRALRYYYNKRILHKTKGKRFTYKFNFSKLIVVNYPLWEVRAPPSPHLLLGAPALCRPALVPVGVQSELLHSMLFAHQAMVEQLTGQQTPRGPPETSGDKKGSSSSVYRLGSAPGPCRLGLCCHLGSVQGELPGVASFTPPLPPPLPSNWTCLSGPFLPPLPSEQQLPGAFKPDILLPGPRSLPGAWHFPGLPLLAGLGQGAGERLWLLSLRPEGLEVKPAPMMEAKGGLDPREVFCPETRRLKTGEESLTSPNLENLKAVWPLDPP
# Procedure, shortened: as §1
# ETS2 = target: T8, ETS2 (Homo sapiens, UniProt P15036 1-469); settings: protein: recombinant; tags: N-terminal GST; dsDNA, one strand shown
# T8 sequence: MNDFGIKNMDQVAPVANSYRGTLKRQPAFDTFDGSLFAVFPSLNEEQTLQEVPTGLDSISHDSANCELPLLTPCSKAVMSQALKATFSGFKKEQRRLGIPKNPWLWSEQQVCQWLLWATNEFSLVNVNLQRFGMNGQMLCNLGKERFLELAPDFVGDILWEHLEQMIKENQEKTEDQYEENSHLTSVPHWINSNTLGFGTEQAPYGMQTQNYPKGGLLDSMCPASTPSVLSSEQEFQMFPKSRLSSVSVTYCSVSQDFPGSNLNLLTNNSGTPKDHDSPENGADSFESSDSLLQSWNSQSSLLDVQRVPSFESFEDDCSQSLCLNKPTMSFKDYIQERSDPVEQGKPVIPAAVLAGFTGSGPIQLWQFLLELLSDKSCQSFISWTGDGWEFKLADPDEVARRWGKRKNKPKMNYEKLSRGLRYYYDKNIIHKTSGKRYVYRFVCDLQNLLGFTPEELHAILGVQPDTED
# Procedure, shortened: as §1
# SPDEF = target: T9, SPDEF (Homo sapiens, UniProt O95238 1-335); settings: protein: recombinant; tags: N-terminal GST; dsDNA, one strand shown
# T9 sequence: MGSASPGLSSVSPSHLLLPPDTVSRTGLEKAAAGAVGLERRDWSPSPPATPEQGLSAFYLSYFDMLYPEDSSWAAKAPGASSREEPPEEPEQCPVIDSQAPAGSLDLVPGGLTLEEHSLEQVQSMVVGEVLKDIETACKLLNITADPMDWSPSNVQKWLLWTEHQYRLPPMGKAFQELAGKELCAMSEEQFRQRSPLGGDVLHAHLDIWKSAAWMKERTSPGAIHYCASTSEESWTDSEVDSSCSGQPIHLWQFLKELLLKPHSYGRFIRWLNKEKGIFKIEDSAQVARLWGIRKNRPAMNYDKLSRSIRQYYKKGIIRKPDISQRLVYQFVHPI
# Procedure, shortened: as §1
# ETV7 = target: T10, ETV7 (Homo sapiens, UniProt Q9Y603 1-341); settings: protein: recombinant; tags: N-terminal GST; dsDNA, one strand shown
# T10 sequence: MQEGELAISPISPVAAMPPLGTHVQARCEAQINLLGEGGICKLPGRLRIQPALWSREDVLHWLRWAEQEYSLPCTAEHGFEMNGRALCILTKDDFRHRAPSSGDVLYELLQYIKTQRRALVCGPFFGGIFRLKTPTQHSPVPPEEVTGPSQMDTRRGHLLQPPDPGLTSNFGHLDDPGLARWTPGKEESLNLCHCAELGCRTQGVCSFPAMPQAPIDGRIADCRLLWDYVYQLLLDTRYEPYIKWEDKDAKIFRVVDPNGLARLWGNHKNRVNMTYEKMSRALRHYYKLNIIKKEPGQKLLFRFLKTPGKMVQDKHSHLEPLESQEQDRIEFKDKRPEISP
# Procedure, shortened: as §1
# ELF5 = target: T11, ELF5 (Homo sapiens, UniProt Q9UKW6-2 1-255); settings: protein: recombinant; tags: N-terminal GST; dsDNA, one strand shown
# T11 sequence: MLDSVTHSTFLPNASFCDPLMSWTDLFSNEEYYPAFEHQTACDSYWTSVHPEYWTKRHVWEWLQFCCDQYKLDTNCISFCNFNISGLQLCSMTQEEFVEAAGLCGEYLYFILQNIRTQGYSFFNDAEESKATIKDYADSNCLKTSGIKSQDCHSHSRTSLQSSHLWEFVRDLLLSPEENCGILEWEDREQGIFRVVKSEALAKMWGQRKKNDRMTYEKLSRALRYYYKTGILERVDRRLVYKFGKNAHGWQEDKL
# Procedure, shortened: as §1
# ETV3 = target: T12, ETV3 (Homo sapiens, UniProt P41162-2 1-143); settings: protein: recombinant; tags: N-terminal GST; dsDNA, one strand shown
# T12 sequence: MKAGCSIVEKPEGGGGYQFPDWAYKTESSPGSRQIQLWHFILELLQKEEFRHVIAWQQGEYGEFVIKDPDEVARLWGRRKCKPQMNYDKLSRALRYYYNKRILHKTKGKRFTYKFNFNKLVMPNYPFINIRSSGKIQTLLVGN
# Procedure, shortened: as §1
# ETV6 = ETV6 (Homo sapiens, UniProt P41212 1-452); settings: protein: recombinant; tags: N-terminal GST; dsDNA, one strand shown
# Procedure, shortened: as §1
# Sequence of ETV1 (P50549 whole entry): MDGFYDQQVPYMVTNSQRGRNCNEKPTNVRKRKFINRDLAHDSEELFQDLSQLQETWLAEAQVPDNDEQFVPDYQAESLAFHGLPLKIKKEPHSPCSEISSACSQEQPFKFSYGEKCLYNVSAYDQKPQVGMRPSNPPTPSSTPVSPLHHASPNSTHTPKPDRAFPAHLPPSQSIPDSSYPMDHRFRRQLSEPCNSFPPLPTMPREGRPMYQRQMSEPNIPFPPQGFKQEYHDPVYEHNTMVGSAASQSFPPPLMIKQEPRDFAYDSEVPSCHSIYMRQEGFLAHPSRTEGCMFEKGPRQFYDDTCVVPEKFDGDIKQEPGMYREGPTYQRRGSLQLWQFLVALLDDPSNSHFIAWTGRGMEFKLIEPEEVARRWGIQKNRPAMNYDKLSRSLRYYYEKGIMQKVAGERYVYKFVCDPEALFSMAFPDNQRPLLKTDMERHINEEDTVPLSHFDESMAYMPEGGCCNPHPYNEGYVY
# Sequence of ELF4 (Q99607 whole entry): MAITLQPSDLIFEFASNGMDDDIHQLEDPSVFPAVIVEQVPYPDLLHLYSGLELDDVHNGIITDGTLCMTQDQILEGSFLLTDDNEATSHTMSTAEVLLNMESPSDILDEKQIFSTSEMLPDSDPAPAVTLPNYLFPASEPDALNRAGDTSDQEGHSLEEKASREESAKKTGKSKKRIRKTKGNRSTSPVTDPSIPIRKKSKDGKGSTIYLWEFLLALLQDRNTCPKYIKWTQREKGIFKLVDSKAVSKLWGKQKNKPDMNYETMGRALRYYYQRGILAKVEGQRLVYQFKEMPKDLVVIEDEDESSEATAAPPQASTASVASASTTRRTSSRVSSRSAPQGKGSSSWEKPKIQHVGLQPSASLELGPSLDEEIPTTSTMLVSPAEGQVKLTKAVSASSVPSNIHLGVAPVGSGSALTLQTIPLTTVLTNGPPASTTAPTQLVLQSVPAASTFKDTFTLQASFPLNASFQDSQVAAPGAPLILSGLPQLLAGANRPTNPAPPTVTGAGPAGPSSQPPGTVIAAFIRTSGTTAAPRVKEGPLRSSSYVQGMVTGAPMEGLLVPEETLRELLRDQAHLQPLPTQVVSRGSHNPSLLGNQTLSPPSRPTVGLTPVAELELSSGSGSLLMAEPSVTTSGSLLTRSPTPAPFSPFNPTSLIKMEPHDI
# Sequence of ETV5 (P41161 whole entry): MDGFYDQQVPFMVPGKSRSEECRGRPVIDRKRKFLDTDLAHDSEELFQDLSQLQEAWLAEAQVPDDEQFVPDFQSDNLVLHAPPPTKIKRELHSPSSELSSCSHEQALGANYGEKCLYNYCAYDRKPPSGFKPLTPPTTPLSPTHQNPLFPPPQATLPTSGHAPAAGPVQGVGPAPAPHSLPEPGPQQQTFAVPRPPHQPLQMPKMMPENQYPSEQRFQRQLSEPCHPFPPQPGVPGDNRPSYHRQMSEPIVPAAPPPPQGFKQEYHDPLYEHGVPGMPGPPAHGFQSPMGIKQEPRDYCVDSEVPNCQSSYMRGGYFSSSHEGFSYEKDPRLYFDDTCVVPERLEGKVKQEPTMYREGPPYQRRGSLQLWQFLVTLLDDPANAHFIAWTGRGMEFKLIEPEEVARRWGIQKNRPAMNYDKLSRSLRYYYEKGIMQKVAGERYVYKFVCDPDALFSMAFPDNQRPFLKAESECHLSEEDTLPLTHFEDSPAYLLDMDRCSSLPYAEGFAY
# Sequence of ETV6 (P41212 whole entry): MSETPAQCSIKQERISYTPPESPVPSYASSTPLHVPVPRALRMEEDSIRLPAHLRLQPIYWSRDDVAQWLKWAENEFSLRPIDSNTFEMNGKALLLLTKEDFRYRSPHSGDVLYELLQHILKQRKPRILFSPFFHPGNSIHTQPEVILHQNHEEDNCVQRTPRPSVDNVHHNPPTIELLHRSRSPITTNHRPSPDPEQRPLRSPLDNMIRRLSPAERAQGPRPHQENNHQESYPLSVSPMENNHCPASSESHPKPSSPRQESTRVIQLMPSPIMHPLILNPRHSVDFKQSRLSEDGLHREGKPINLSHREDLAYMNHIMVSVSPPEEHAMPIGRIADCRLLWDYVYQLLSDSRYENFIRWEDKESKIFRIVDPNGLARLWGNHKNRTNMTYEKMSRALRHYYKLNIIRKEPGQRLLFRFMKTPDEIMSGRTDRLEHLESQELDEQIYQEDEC
# Sequence of HSF1 (Q00613 whole entry): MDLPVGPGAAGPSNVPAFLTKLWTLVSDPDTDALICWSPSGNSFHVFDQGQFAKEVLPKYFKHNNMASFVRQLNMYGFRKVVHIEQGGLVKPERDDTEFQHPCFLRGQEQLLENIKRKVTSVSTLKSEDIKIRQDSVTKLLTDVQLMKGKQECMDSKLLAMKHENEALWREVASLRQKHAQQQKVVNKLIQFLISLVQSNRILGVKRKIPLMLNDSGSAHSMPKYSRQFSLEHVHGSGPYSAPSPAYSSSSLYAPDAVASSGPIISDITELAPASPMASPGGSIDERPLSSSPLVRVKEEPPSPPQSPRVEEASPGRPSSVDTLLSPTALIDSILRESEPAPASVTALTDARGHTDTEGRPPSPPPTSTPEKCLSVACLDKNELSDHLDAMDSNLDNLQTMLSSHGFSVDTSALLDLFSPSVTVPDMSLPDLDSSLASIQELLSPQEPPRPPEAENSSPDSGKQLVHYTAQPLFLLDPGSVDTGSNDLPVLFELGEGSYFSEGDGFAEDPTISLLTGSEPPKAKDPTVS
# Sequence of CRX (O43186 whole entry): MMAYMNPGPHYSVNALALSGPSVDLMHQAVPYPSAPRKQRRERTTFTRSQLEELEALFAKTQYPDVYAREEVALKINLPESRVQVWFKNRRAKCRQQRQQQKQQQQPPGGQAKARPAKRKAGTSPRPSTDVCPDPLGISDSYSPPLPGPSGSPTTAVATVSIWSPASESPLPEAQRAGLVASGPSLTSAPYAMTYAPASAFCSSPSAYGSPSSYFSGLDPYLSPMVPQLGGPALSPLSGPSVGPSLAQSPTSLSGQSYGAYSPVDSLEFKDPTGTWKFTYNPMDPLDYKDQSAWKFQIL
sequence,measurement,setting,value
AATCAT,binding signal,FEV,"1.1 fold enrichment (6-mer frequency, TF over GST control)"
same,binding signal,ETV5,"1.15 fold enrichment (6-mer frequency, TF over GST control)"
same,binding signal,HSF1,"1.27 fold enrichment (6-mer frequency, TF over GST control)"
same,binding signal,SPIC,"1.14 fold enrichment (6-mer frequency, TF over GST control)"
same,binding signal,ELF4,"1.06 fold enrichment (6-mer frequency, TF over GST control)"
same,binding signal,ELK4,"1.12 fold enrichment (6-mer frequency, TF over GST control)"
same,binding signal,ETV2,"1.21 fold enrichment (6-mer frequency, TF over GST control)"
same,binding signal,ELF3,"1.17 fold enrichment (6-mer frequency, TF over GST control)"
same,binding signal,CRX,"1.39 fold enrichment (6-mer frequency, TF over GST control)"
same,binding signal,ETV1,"1.15 fold enrichment (6-mer frequency, TF over GST control)"
same,binding signal,ERF,"1.18 fold enrichment (6-mer frequency, TF over GST control)"
same,binding signal,ETV3L,"1.18 fold enrichment (6-mer frequency, TF over GST control)"
same,binding signal,ETS2,"1.11 fold enrichment (6-mer frequency, TF over GST control)"
same,binding signal,SPDEF,"1.07 fold enrichment (6-mer frequency, TF over GST control)"
same,binding signal,ETV7,"1.04 fold enrichment (6-mer frequency, TF over GST control)"
same,binding signal,ELF5,"1.18 fold enrichment (6-mer frequency, TF over GST control)"
same,binding signal,ETV3,"1.12 fold enrichment (6-mer frequency, TF over GST control)"
same,binding signal,ETV6,"1.16 fold enrichment (6-mer frequency, TF over GST control)"
